# The source made the active and inactive calls.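 Rule for the calls: active = EC50 at or below 10 µM; inactive = EC50 above 10 µM.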
# Assay: fluorescence interference artefacts, compound only, dose response, artefact control for cardiac thin filament activator project, biochemical, no RTF in test wells (AID 504697);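 note: emission near 535 nm under roughly 485 nm excitation as for IANBD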
# Settings: compound-only fluorescence in RTF assay buffer with Ca2+ (no RTF in test wells), artifact counterscreen
row,Structure (SMILES),EC50
1,Cc1ccc(N2C(=O)C3C(C(=O)c4ccccc4)=NN(c4ccccc4)C3C2=O)cc1 (stereo unspecified),33.8 µM (inactive)
2,CCN1/C(=C/c2ccc3cc(C)ccc3[n+]2CC)Sc2ccccc21,> 71.4 µM (inactive)
3,C[C@@H](C(=O)N1CCNCC1)n1cc(CCCN=C(N)N)nn1,> 71.5 µM (inactive)
4,CC1=CC(=C(C#N)c2nc3ccccc3s2)C=C(C)N1c1ccc(F)cc1,22.2 µM (inactive)
5,COc1ccc(CCNC(=O)COC(=O)c2cc(=O)[nH]c3ccccc23)cc1,> 71.5 µM (inactive)
6,O=C(O)c1ncc(-c2ccccc2)cn1,> 71.5 µM (inactive)
7,CC1(C)CCN2CCC(C)(C)c3c(O)ccc1c32,5.84 µM (active)
8,COc1ccccc1C(=O)Oc1ccc2c(c1)O/C(=C\c1ccncc1)C2=O,30.9 µM (inactive)
9,NC(=O)C1CCN(C(=O)c2ccc(-c3ccccc3)cc2)CC1,> 71.6 µM (inactive)
10,Cc1ccc(C(=O)Nc2ccc3c(c2)ncn3C)cc1,> 71.4 µM (inactive)
11,CCOC(=O)N1CCN(C(=S)Nc2ccccc2C)CC1,> 71.4 µM (inactive)
12,Cc1ccc(C)c(C(=O)CSc2n[nH]c(C(C)C)n2)c1,> 71.5 µM (inactive)
13,COc1ccc(N/C=C2\C(=O)CCc3c2oc2cc(Cl)c(O)c(Cl)c32)cc1,7.28 µM (active)
14,Oc1ccc2ccc3cccc[n+]3c2c1,2.46 µM (active)
15,c1ccc2[nH]c3cc4ncnc4cc3nc2c1,17.9 µM (inactive)
16,O=C(COC(=O)c1ccc(O)cc1)Nc1ccc2c(c1)OCCO2,> 71.5 µM (inactive)
17,CC(=O)Nc1ccc2cc3ccc(NC(C)=O)cc3nc2c1,> 71.5 µM (inactive)
18,CN1CCC2(CC1)C1CN(C)CC=C1C(C#N)=C(N)C2(C#N)C#N (stereo unspecified),23.5 µM (inactive)
19,CCN(CC)c1ccc(/C=c2\sc3nnc(-c4ccccc4Cl)n3c2=O)cc1,0.644 µM (active)
20,Fc1ccc(-c2[nH]ncc2CN(CC2CCC2)CC2CCCO2)c(F)c1 (stereo unspecified),> 71.5 µM (inactive)
21,CCC[C@@H](CN1CCC[C@H]1CN1C(N)=NC[C@@H]1Cc1ccccc1)N1C[C@@H](Cc2ccccc2)N(CCCC2CCCC2)C1=N,> 71.4 µM (inactive)
